# From PubChem BioAssay
# Hits are enriched below; roughly 4.6% of the tested compounds scored in any of these assays.
# D1 potentiator: Potentiators of Human D1 Dopamine Receptor: qHTS; HEK293 TREx D1 cells, calcium flux, dopamine EC20 potentiation; potentiation, % at 10 µM; 360,000 compounds, 0.036% hits; AID 504651, 2011; in the data active = potentiation above about 30%; also: 0% is about no effect
# Target sequence (P21728 whole entry, looked up): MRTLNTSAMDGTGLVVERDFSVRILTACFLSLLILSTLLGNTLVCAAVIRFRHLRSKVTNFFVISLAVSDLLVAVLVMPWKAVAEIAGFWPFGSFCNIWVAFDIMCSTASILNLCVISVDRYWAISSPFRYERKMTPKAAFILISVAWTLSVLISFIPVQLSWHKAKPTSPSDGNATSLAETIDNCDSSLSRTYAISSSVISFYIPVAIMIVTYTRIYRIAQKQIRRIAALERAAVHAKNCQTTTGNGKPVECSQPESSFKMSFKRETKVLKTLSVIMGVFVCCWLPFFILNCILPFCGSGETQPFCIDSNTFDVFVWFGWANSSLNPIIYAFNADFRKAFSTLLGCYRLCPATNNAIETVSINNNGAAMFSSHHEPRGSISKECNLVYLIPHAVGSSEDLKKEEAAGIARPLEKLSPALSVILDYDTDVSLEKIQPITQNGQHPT
# D1 antagonist: Antagonist of Human D 1 Dopamine Receptor: qHTS | D(1A) dopamine receptor (Homo sapiens), P21728 | AID 504652, 2011 | activity change, negative = inhibition, % at 10 µM | HEK293 TREx D1 cells, calcium flux, dopamine EC80; stronger effect = lower value | 360,000 compounds, 3.2% hits; in the data active = activity change below about -30%; also: % is scaled to controls: 0 for no effect and ±100 for the full control effect
#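 Kinetic fluorescence of a calcium dye serves as the read-out. D1-expressing Hek293 Trex cells, induced overnight at 30 C, are exposed to compound for 180 s before an EC80 dopamine addition, then read 180 s further.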
# TRHR PAM: qHTS for Small Molecule Agonists and Allosteric Enhancers of Human TRH Receptor: Primary Screen for Enhancers. TRHR cells, fluo-8 calcium fluorescence, EC20 TRH enhancement. enhancement, % at 2 µM. 360,000 compounds, 0.66% hits. AID 493056, 2011; in the data active = enhancement above about 30%; also: 0% is about no effect
#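 Enhancer read-out: after compound pinning and an initial kinetic agonist-mode read, an EC20 of TRH (10 nM final) was injected and fluo-8 calcium signal (Ex 480/Em 530) followed at 1 s/cycle for 100 cycles in TRHR-expressing cells.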
# D1 agonist: Allosteric Agonists of the Human D1 Dopamine Receptor: qHTS; HEK293 T-REx D1 cells, calcium flux, agonist mode; activation, % at 2 µM; AID 504660, 2011; 360,000 compounds, 1% hits; D(1A) dopamine receptor (Homo sapiens), P21728; also: 0% is about no effect
#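 Inducible HEK293 T-REx D1 cells, force-coupled to calcium signalling, were plated at 4000 cells/well with tetracycline and held overnight at 30 C. After no-wash calcium dye loading, compound-evoked calcium rise over 180 s flagged agonists.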
# TRHR agonist: qHTS for Small Molecule Agonists and Allosteric Enhancers of Human TRH Receptor: Primary Screen for Agonists; Thyrotropin-releasing hormone receptor (Homo sapiens), P34981; TRHR cells, calcium flux fluo-8, FDSS agonist mode; activation, % at 2 µM; 360,000 compounds, 0.18% hits; AID 493084, 2011; also: 0% is about no effect
#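 TRHR-expressing cells loaded with fluo-8 calcium dye; 23 nL library compound pin-transferred, kinetic FDSS fluorescence (Ex 480/Em 530) recorded about 180 s for agonist-induced calcium release, before a 10 nM TRH EC20 addition for potentiator mode.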
# An asterisk follows results filed as active; · = no result shown. Rule as the data show it, unless noted: active = activation above about 30%; inactive = the rest.
SMILES,D1 potentiator,D1 antagonist,TRHR PAM,D1 agonist,TRHR agonist
O=C(COc1ccc([N+](=O)[O-])cc1)NNC(=O)Nc1ccc([N+](=O)[O-])cc1,-6.2,-22.3,-3.1,15.0,0.5
CC1=C(C(=O)NCc2cccc(Cl)c2)C2(CCCCCC2)OC1=O,-1.8,-31.1*,17.3,1.4,-1.0
CCOc1cc(CNCCO)cc(Br)c1OCc1ccccc1Cl,-2.6,23.6,3.3,67.9*,2.8
Cc1ccc(CNS(=O)(=O)c2ccc3c(c2)OCCO3)cc1,-5.9,-5.9,-7.5,9.8,-0.4
O=C1Nc2ccc(S(=O)(=O)NCCCO)c3cccc1c23,9.4,3.3,-0.4,4.1,1.7
Cc1ccccc1N(CC(=O)NCc1ccccc1)C(=O)CCC(=O)Nc1nccs1,-4.2,17.6,-1.5,-1.6,2.4
COc1ccc(C(=O)Nc2ccc3oc(-c4ccc(F)cc4Cl)nc3c2)cc1,-2.8,-37.6*,-6.7,0.0,0.5
CCOc1ccc(-n2cc(-c3ccccc3)c3c(N4CCC(C)CC4)ncnc32)cc1,0.8,17.9,1.7,-3.4,-0.3
CCc1ccc(-n2c(=O)c3cccnc3n2CC(=O)Nc2ccccc2C(F)(F)F)cc1,-6.0,-44.0*,-0.8,11.0,0.8
COc1ccc(NC(=O)CCN2CCN(c3cccc(Cl)c3)CC2)cc1,-2.0,7.5,-2.9,36.1*,2.0
Oc1ccc(CCNc2ncnc3ccc(Cl)cc23)cc1,-8.6,-40.2*,-5.3,6.9,0.1
Cc1ccc(-n2ncc3c(NCC(C)C)ncnc32)c(C)c1,-1.1,-32.0*,-1.5,-1.5,0.8
O=C(COCc1cc(-c2ccc(F)cc2)on1)Nc1cc(Cl)ccc1O,0.8,-36.6*,-6.8,17.4,0.6
CC(C)Sc1oc(-c2ccco2)nc1S(=O)(=O)c1ccccc1,6.2,-48.5*,8.8,0.5,0.1
COc1ccc(-n2nnc3c(SCc4ccccc4)ncnc32)cc1,2.6,-6.1,-2.1,15.7,1.3
CCC1CCCCN1C(=O)c1cc2c(=O)n3cccc(C)c3nc2s1 (stereo not given),5.0,4.7,39.0*,0.3,0.0
Cc1ccc(NC(=O)c2ccc(C)c(S(=O)(=O)N3CCCCCC3)c2)cc1,-4.8,2.1,-6.3,8.0,1.4
O=C(Cc1nnc(-c2cc3ccccc3[nH]2)o1)Nc1cc(C(F)(F)F)ccc1Cl,-4.3,5.4,-3.7,0.8,-0.3
Cc1ccc(-n2nnnc2CNC(=O)C2CC(=O)N(c3ccc(F)cc3)C2)cc1C (stereo not given),-3.0,1.2,-8.7,0.1,-0.5
CCOC(=O)Cn1nnc(-c2cc(OC)c(OC)c(OC)c2)n1,-1.6,-20.0,-3.9,5.1,-0.1
N#CC(C#N)=C1C=CC=CN1/C(=C\c1ccccc1Cl)C(=O)c1ccccc1,-12.6,-50.5*,-10.7,2.7,1.7
Cc1ccc(S(=O)(=O)N(C)C)cc1NC(=O)CSc1nnnn1-c1ccc(O)cc1,-0.7,-7.8,0.7,3.5,1.5
COc1ccccc1CNC(=O)C1CCN(Cc2nc(-c3cccc(Cl)c3)oc2C)CC1,-5.5,-1.1,7.8,33.8*,-0.2
COc1ccc(NC(=O)c2cnn(-c3ccc(F)cc3F)c2C2CCN(C(=O)OC(C)(C)C)CC2)cc1Cl,-7.0,-7.8,2.2,2.2,0.2
CC(=O)c1ccc(NC(=O)Nc2ccc([N+](=O)[O-])cc2)cc1,-2.8,-36.4*,-1.3,20.7,2.3
SMILES,D1 potentiator,D1 antagonist,TRHR PAM,D1 agonist,TRHR agonist
COc1cccc(CNC(=O)CCCNS(=O)(=O)c2cccs2)c1,-12.2,-91.6*,-14.8,2.6,3.0
COc1ccccc1-c1nc(-c2ccc(C)nc2OC)no1,-1.9,-31.9*,4.4,5.6,-0.5
O=C(NCCc1ccccc1)C(=O)NCC1OCCCN1S(=O)(=O)c1cc(F)ccc1F (stereo not given),1.3,-15.1,0.3,2.0,0.8
COc1ccc(S(=O)(=O)NCCc2csc(-c3cccc(F)c3)n2)cc1OC,-1.0,-4.0,2.3,5.8,-0.4
CCCCNC(=S)N/N=C1\C(=O)c2cccc3cccc1c23,10.8,3.9,-3.3,1.5,-0.5
COc1cc2c(C(=O)N(C)c3cc(Cl)ccc3OC)cn(CC(C)C)c(=O)c2cc1OC,1.9,-6.3,-4.7,-0.2,-0.2
Cc1cccc(-n2c(SCC(=O)N3CCCC3)nc3n[nH]c(C)c3c2=N)c1,2.2,-10.4,40.1*,5.7,-1.3
COc1ccccc1CNC(=O)OCc1nccnc1C(=O)Nc1ccc(Br)cn1,-1.5,-35.4*,7.1,1.0,0.9
O=C(CCSCc1cccc(Cl)c1)N1CCN(c2ccc(Cl)cc2)CC1,-2.8,-1.5,-2.1,5.1,0.0
CCOc1ccccc1CNC(=O)CCn1c(=O)c2cccn2c2ccc(F)cc21,-3.8,6.8,-2.4,-1.1,-0.3
CC(NC(=O)c1ccco1)C(=O)N1CCN(C(c2ccccc2)c2ccccc2)CC1 (stereo not given),1.2,-32.2*,-0.1,0.6,-0.2
Cc1oc2ccc(O)c(CN(C)C)c2c1C(=O)c1ccccc1,-0.1,8.3,4.0,0.4,0.4
O=C(N/N=C/c1c(O)ccc2ccccc12)c1cccnc1,4.6,6.0,7.8,42.0*,36.1*
COc1ccc(C(OCC(O)CNCCc2ccccc2)c2ccc(OC)cc2)cc1 (stereo not given),-10.2,-30.3*,8.9,96.3*,5.3
Cn1ccc2c(OCC(=O)Nc3ccc(OC(F)(F)F)cc3)cccc2c1=O,-2.5,·,0.9,-1.8,-0.3
CCOC(=O)c1noc2ncnc(N3CCN(c4ccccc4OC)CC3)c12,1.2,-14.7,-6.1,1.3,-0.4
Cn1c(=O)n(C)c2cc(N3CCCC3)c(NC(=O)Nc3ccccc3)cc21,-1.2,-11.1,-7.0,-0.5,0.6
Cc1ccccc1Nc1nnc(SCC(=O)NCc2cccs2)s1,-8.4,-40.7*,4.0,-0.2,0.3
CC(NC(=O)CN(c1ccc(Cl)cc1Cl)S(=O)(=O)c1ccccc1)c1ccccc1 (stereo not given),-4.5,-5.5,-7.7,0.4,-1.0
COc1ccccc1NC(=S)NNC(=O)c1nn(C)c(C)c1Cl,-5.8,-48.7*,-20.4,1.2,0.3
Cc1[nH]c2ccccc2c1C(=O)C(=O)N(C)C1CCCCC1,-3.7,-53.3*,0.7,4.9,-1.2
Nc1c(C(=O)N/N=C/c2cccnc2)oc2nc(-c3ccccc3)cc(-c3ccco3)c12,-9.6,-1.9,-0.6,1.1,1.2
